# Screening results deposited in PubChem BioAssay by National Center for Advancing Translational Sciences (NCATS).
# AmpC inh detg: blocks E. coli AmpC beta-lactamase in detergent assay | P00811 | AmpC hydrolysis of nitrocefin, absorbance 480 nm, 0.01% Triton | Potency, µM (series often up to 114 µM), without a hit: at the highest dose activity change, negative = inhibition, most hits filed as inhibitors | actives 0.041% (n = 370,000) | AID 485294;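 further: 0% = no-compound wells and -100% = no-enzyme wells; nearly all actives have a fitted effect of over 25% in size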
# Target sequence (P00811 whole entry, looked up): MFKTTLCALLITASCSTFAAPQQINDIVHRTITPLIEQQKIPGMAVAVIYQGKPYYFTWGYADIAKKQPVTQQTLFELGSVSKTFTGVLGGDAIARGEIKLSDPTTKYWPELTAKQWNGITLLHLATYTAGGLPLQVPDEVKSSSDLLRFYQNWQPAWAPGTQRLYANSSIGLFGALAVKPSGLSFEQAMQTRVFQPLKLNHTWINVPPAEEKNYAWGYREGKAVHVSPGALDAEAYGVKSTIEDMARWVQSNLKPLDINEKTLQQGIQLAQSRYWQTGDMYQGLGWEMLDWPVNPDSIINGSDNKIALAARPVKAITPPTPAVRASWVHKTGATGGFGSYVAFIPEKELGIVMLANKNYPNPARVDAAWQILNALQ
#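 20 mM phosphate pH 7.0 + 0.01% (detergent screen) or 0.0001% Triton X-100; 5.3 nM AmpC reagent; cpd preinc 15 min RT; nitrocefin (800 uM stock) to start; A480 q20 s × 4 min; Activity was normalised to no-enzyme and no-compound control wells.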
# SARS PLpro yeast: SARS-CoV PLP inhibition in yeast. Potency, µM (highest dose often 32.9 µM), for inactives: top-dose activity, positive = growth rescue, most hits filed as activators. actives 0.19% (n = 330,000). AID 485353. S. cerevisiae expressing SARS-CoV PLpro, growth rescue; calls by dose curve; further: 0% is about no effect; nearly all actives have a fitted effect of over 55% in size
# AmpC inh no detg: inhibitors of E. coli AmpC beta-lactamase without detergent. AmpC nitrocefin hydrolysis, absorbance 480 nm, 0.0001% Triton. Potency, µM (titrated, usually from 57.1 µM), for the others: at the top dose activity change, negative = inhibition, usual class: inhibitors. actives 0.52% (n = 330,000). P00811;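 further: plate controls were no compound for no effect and no enzyme for full effect; nearly all actives have a fitted effect of over 20% in size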
#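 20 mM phosphate pH 7.0 + 0.01% (detergent screen) or 0.0001% Triton X-100; 5.3 nM AmpC reagent; cpd preinc 15 min RT; nitrocefin (800 uM stock) to start; A480 q20 s × 4 min; Activity was normalised to no-enzyme and no-compound control wells.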
# AMA1 RON2 block: disrupts binding of P. falciparum AMA1 to RON2. AID 720542. actives 0.2% (n = 360,000). Potency, µM (series often up to 58.2 µM), for the others: top-dose activity change, negative = inhibition, actives largely listed as inhibitors. AlphaScreen AMA1-biotinylated RON2 peptide binding;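 further: 0% = vehicle wells and -100% = peptide control; nearly all actives have a fitted effect of over 45% in size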
#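 AMA1 (3D7) with his tag at 25 nM final met compounds first, then biotinylated RON2 peptide at 25 nM; detection used donor plus acceptor beads, 10 µg/mL apiece, read by AlphaScreen after 30 min at room temperature.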
# Vaccinia Venus: inhibitors of vaccinia virus (Venus reporter) | Vaccinia virus Venus reporter expression, fluorescence | Potency, µM (top dose mostly 36.5 µM), without a hit: at the highest dose activity change, negative = inhibition, most hits filed as inhibitors | actives 0.46% (n = 330,000) | AID 720580; calls by dose curve; tested in A549 cells; further: on the % scale 0 is the no-effect control and ±100 the full control effect; nearly all actives have a fitted effect of over 30% in size
# Vaccinia mCherry: vaccinia inhibition (mCherry reporter). actives 0.63% (n = 310,000). Vaccinia virus mCherry reporter infection, fluorescence. Potency, µM (series often up to 36.5 µM), inactives show top-dose activity change, negative = inhibition, most hits filed as inhibitors; calls by dose curve; tested in A549 cells; further: on the % scale 0 is the no-effect control and ±100 the full control effect; nearly all actives have a fitted effect of over 35% in size
# The depositor's hits bear a star; i = inactive; ? = inconclusive; nt = no result shown; [ ] = dose if it differs, or a comment. This is a sample that favours compounds with a hit; in the whole collection about 1.3% have one here. Unless noted, the call rests on the fitted dose curve; in most records, active means well fitted curve in the direction sought with a large enough effect; inconclusive means small, poorly fitted or top-dose-only effect, or another doubt; inactive means no such curve, though single readings can be large; an effect the other way counts as inactive or inconclusive. Potency means the concentration at half of the fitted maximal effect.
SMILES,AmpC inh detg,SARS PLpro yeast,AmpC inh no detg,AMA1 RON2 block,Vaccinia Venus,Vaccinia mCherry
O=C(N/N=C/c1ccc[nH]1)c1ccc(COc2cccc3cccnc23)cc1,6%,0%,-21%[2.29 µM],14%,?,1.6µM*
CC1CN(CC(=O)NCCc2ccncc2)Cc2ccccc2O1 (stereo not given),nt,nt,nt,nt,2%,-10%
CNC(=O)[C@@H]1C[C@@H](NCc2cccc(Oc3ccccc3)c2)CN1C(C)C,nt,nt,nt,nt,-10%,-14%
Cc1ncc2c(c1CNC(=O)c1ccc3c(c1)OCO3)CCN(C(=O)/C=C/c1ccccc1Cl)C2,nt,nt,nt,nt,-8%,-8%
O=C(N/N=C/c1c[nH]c2ccccc12)c1cc(Cl)ccc1O,-9%,-4%,16µM*,124%,nt,nt
CN1CCN(c2ccc(NC(=O)c3ccc(-c4ccc(Cl)cc4)o3)cc2)CC1,-3%,-1%,185%,?,11µM*,?
COc1ccc(/C=N/OCC(=O)N=Nc2c(O)[nH]c3ccc(Br)cc23)cc1,?,-4%,1µM*,17%,-1%,-3%
O=C(Nc1ccc[n+](CC(=O)c2cccc3ccccc23)c1)c1ccccc1,3%,2%,36%,5%,?,16µM*
Cn1c(SCC(=O)Nc2cccc(F)c2)nnc1-c1cccnc1,-8%,-1%,-8%,5%,nt,nt
COC(=O)[C@@H]1CCCN1C(=O)c1cnn(-c2ncc3c(n2)-c2ccccc2CCC3)c1C1CC1,nt,nt,nt,nt,-3%,-5%
COc1cc(Br)cc(/C=N/NC(=O)Cc2ccc(C(F)(F)F)cc2[N+](=O)[O-])c1O,-3%,25%,-22%,31%,13µM*,20µM*
Cc1cc[n+](CCC2CCCCC2)c2ccccc12,nt,nt,nt,nt,-38%,?
Oc1c(C(Nc2ccccn2)c2ccccc2F)ccc2cccnc12 (stereo not given),1%,nt,nt,nt,-2%[7.34 µM],-6%[7.34 µM]
O=C(NC(=S)Nc1ccc(-c2ccc(CO)o2)cc1)c1cccs1,8%,-2%,10µM*,70%,-11%,i
Nc1nc(-c2ccccc2)cc(-c2ccccc2O)n1,3%,-10%,-26%,-3%,11µM*,?
CN1Cc2c(N3CCOCC3)nc3sc(C(=O)c4ccc(Br)cc4)c(N)c3c2CC1(C)C,3%,-3%,164%,?,-26%,6.3µM*
COc1ccccc1C(=O)N[C@@H]1c2ccccc2C2(CCN(Cc3cccnc3)CC2)[C@H]1O,nt,nt,nt,nt,-8%,-16%
NC(=O)c1ccc(NC(=O)C#Cc2ccccc2)cc1,3%,0%,-15%,0%,-29%,7.1µM*
Cc1ccc(-c2csc(NC(=S)NC(=O)/C=C/c3ccco3)n2)cc1,0%,-4%,4µM*,21%,nt,nt
CN(C)CCCn1c(SCC(=O)N2c3ccccc3Sc3ccccc32)nc2ccccc2c1=O,-7%,-4%,284%,-28%,14µM*,?
CNC(=S)NNC(=O)COc1cccc(C)c1C,?,10µM*,-29%,116%,14%,-6%[1.46 µM]
COCc1nnc(SCC(=O)NC(C)c2ccccc2)n1-c1ccccc1 (stereo not given),-2%,-2%,0.4µM*,10%,-5%,-13%
c1ccc2c(c1)[IH]c1ccccc1-2,nt,nt,nt,13%,11µM*,?
Cc1sc2nc(CSc3ccccc3)nc(N3CCC(C(N)=O)CC3)c2c1C,-2%,-5%,80%,-13%,nt,nt
CN(C)c1ccc(N=Nc2ccccc2C(=O)OCC(=O)N2CCCC2)cc1,-1%,-16%,125%,?,-7%,-8%
SMILES,AmpC inh detg,SARS PLpro yeast,AmpC inh no detg,AMA1 RON2 block,Vaccinia Venus,Vaccinia mCherry
CC(O)(COc1ccccc1)c1ccc2c(c1)CN(Cc1ccc3nsnc3c1)CCO2 (stereo not given),nt,nt,nt,nt,6%,-12%
Cc1c(C(=O)NCC2(N3CCOCC3)CCCCCC2)cnn1-c1nccc(-c2ccccc2F)n1,nt,nt,nt,nt,-13%,-6%
O=C(O)C1Nc2c(Cl)cc(Cl)c(Cl)c2C2C=CCC12 (stereo not given),nt,nt,nt,-13%,nt,nt
CN1CCN(c2ccccc2NC(=O)c2ccc(-c3ccccc3[N+](=O)[O-])o2)CC1,-6%,1%,75%,-13%,?,?
C[CH2][Hg][S]c1ccccc1C(=O)O,nt,nt,nt,45%,11µM*,?
COc1cc2nc(N3CCCN(C)CC3)nc(N(C)C3CCN(C)CC3)c2cc1OC,nt,nt,nt,nt,10µM*,10µM*
COc1cc(/C=C(/C)[N+](=O)[O-])ccc1OCc1ccccc1Cl,-13%,-81%,-25%,?,11µM*,?
CCCc1cc(C(=O)Nc2ccc(C(C)=O)cc2)no1,-4%,-2%,45µM*,-6%,4%,-10%
O=C(NC(=S)Nc1ccccc1N1CCCC1)c1ccc([N+](=O)[O-])cc1,9%,?,-21%,-14%[2.32 µM],-28%,-21%
Nc1ccc2oc(-c3ccccc3Cl)cc(=O)c2c1O,-4%,-20%,-26%,-4%,0.89µM*,0.79µM*
O=C(O)CCCNc1cc(N2CCN(C(=O)c3ccco3)CC2)c2noc3c2c1C(=O)c1ccccc1-3,1%,-14%,47%,-27%,300%,i
COc1ccc(OC)c(S(=O)(=O)ON2C(=O)c3ccccc3C2=O)c1,40µM*,-2%,?,3%,-9%,i
CCOc1ccccc1Nc1nnc(SCC(=O)Nc2nc(-c3ccc(OC)cc3)cs2)s1,3%,1%,-27%,27%,-15%,-9%
COc1ccccc1C(=O)NCC(=O)OC(C)C(=O)NC1CCCCC1C (stereo not given),-2%,0%,11%,-3%,nt,nt
CCCN1CNC(=S)N(Cc2ccccc2)C1,-10%,8%,-14%,-10%,-2%,-11%
CN(C)c1cc(N2CCOCC2)nc(C#N)n1,nt,nt,nt,nt,-14%,-22%
O=[N+]([O-])c1ccc(C=NN2CCCCCC2)cc1,nt,nt,nt,25µM*,-12%,0%
CC(=O)Oc1cccc2c1C(=O)C1CC=CC(OC(C)=O)C1C2=O (stereo not given),nt,nt,nt,32µM*,10%,-14%
CN(C)CCCn1c2c3ccccc3ccc2c2oc(=O)c3ccccc3c21,nt,nt,nt,-10%,?,22µM*
COc1ccccc1Nc1cc(C)nc2c(C)ccc([N+](=O)[O-])c12,?,1%,-21%,3.2µM*,-12%,i
